Molecules are shown by their SMILES. The campaign covered roughly 69,000 compounds. About 8,600 (12%) showed an effect of 50% or more. The full list was thinned out, with strong results kept by preference.

The subject of the assay is Plasmodium berghei. Kind of assay: Screen against P. berghei liver stage (PbLuc), transformed with Luciferase, at 10uM. The following applies: tested at 10 uM. The assay is classed as functional, HepG2.
Regarding `CC(C)(C)CN(CCC#N)C(=O)Nc1cccc(N2CCNC2=O)c1`, the INHIBITION stood at -45.2%.
The figure for `Cc1nccn1C1CCCN(C(=O)COCC2CC2)C1` (centres undefined) is 22.9%; for `Cc1noc(C)c1CN1CC[C@H]2OCC[C@@]2(C(=O)N2CCCO2)C1` it is 37.5%; for `CC(C)Oc1ncccc1CNC(=O)c1cnccn1` it is 7.12%.
Take `CCc1ccc2nc(C)cc(C(=O)N[C@@H]3C[C@@H](CO)N(C)C3)c2c1`: the INHIBITION is listed as 22.1%.
Turning to `CC(C)c1nnc2n1CCN(c1nn3cc(C(C)(C)C)nc3s1)C2`, the INHIBITION came to -34.6%.
The figure for `Cc1nn(C)c(C)c1-c1ccc(=O)n(C(C)C(=O)NCc2ccco2)n1` (centres undefined) is 15.7%.
The same measure for `c1cncc(CN2CCc3ncnc(NCCc4c[nH]cn4)c3CC2)c1`: 38.3%.
The figure for `CC(=O)NC1Cc2ccc(S(=O)(=O)NCCNc3ccccn3)cc2C1` (centres undefined) is -18.8%.
For the compound `COCc1ccccc1C(=O)N1CCCC1Cn1nc(C)cc1C` (centres undefined), the INHIBITION is on record as -72.745%.
The figure for `Cc1ccc(S(=O)(=O)c2ncccc2CN2CCCC2)cc1` is 42.4%; for `COCC1CC2(CCNCC2)CN1Cc1csc(C)n1` (centres undefined) it is -15.3%; for `O=C(c1cccc2ncccc12)N1CCCC(n2ccnc2)C1` (centres undefined) it is 27.72%.
For the compound `Clc1snnc1CN1CCN(c2nccs2)CC1`, the INHIBITION is on record as 57.3%.
The same measure for `CCOCC1CN(C(=O)Cc2ccccn2)Cc2cn(C)nc21` (centres undefined): 51.2%; for `O=C(c1cc2ccccc2c(=O)[nH]1)N1CCN(CCO)CC1`: 2.32%.
As for `CN(C)C(=O)COC[C@@]12CCC[C@@H]1CN(C1CCCC1)C2`, the INHIBITION is reported as -25.7%.
The figure for `O=C(c1ccc2[nH]ccc2c1)N1Cc2nc(CN3CCCC3)oc2C1` is 31.4%.
The same measure for `CCN1CC2(CC1=O)CN(C(=O)N(C)C)CCN(S(C)(=O)=O)C2` (centres undefined): 31.9%.
On to `Cc1c(Cn2c(=O)cnc3ccccc32)cnn1C`, for which the INHIBITION worked out at 34%.
The figure for `O=C(NC1CCCC1)c1cc2c(s1)CCN2C(=O)c1ccccc1` is 55.9%; for `COCCN1C(=O)CC[C@@H]2[C@H]1CCN2Cc1cccc(C#N)c1` it is 27.6%; for `CC(Cn1ccnc1)NC(=O)N1CCN(Cc2ccco2)CC1` (centres undefined) it is -13.65%.
The figure for `NCCn1nc(C2CCN(C(=O)Cc3ccccc3)C2)c2nccnc21` (centres undefined) is 30.4%.
Take `CC1(Cc2ccc(Cl)cc2)Cc2cc(CCC(=O)O)ccc2O1` (centres undefined): the INHIBITION is given as -29.4%.
Take `Cc1ccsc1CN(CCN(C)C)Cc1ccccn1`: the INHIBITION worked out at 35.1%.
The same measure for `O=C(NC1CCC1)[C@H]1C[C@H]2CN(CC3CC3)C[C@@H]1O2`: 65.3%; for `COc1cc2c(c(OC)c1OC)CCN(CCn1cncn1)CC2`: 52.6%.
The same measure for `Cc1nc(O)c2nnn(C[C@H]3CCCN3C(=O)c3ccccc3F)c2n1`: 28%.

Source of the values: ChEMBL document CHEMBL4513216, “Probing the Open Global Health Chemical Diversity Library for Multistage-Active Starting Points for Next-Generation Antimalarials” (ACS Infect Dis, 2020).
